Measurements from PubChem BioAssay AID1159580 (chemical genetic matrix, 2015).
“And” between values parts separate entries of the source, which are not always exact repeats. Identical values can stand only once. The whole screen tested about 5,500 compounds, of which about 2,000 (36%) were called active. Roughly 18% stayed inconclusive and do not appear here. Cut-off read from the data, not from the text of the source: active = normalized growth mostly below about 0.91 (no sharp cut-off); inconclusive = no clear call, values can overlap the other calls; inactive = mostly above about 0.92. This is one part of the list.

Experiment: chemical genetic growth profiling, strain panel (AID 1159580);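 note: tested at 20 µM; growth read once vehicle control cultures reached saturation at 30 °C; 1 = growth at the plate median or of vehicle wells; lower values mean less growth of the strain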
Conditions: S. cerevisiae deletion strains, growth OD

Measured: normalized growth

O=C(O)c1cc2ccccc2[nH]1
inactive: locus YAL013W, strain DEP1, hits give low values 1.01 | locus YAL021C, strain ccr4, hits give low values 0.969 | locus YAL026C, strain drs2, hits give low values 0.99 | locus YAL030W, strain snc1, hits give low values 1 | locus YBL061C, strain skt5, hits give low values 0.996 | locus YBR009C, strain hhf1, hits give low values 0.996 | locus YBR021W, strain FUR4, hits give low values 0.98 | locus YBR023C, strain chs3, hits give low values 0.994 | locus YBR171W, strain sec66, hits give low values 0.982 | locus YBR229C, strain ROT2, hits give low values 1 | locus YBR231C, strain swc5, hits give low values 0.994 | locus YBR279W, strain paf1, hits give low values 0.991 | locus YCL011C, strain gbp2, hits give low values 0.98 | locus YCL016C, strain dcc1, hits give low values 0.998 | locus YCL029C, strain bik1, hits give low values 1.01 | locus YCL061C, strain MRC1, hits give low values 0.973 | locus YCL069W, strain vba3, hits give low values 0.984 | locus YCR088W, strain abp1, hits give low values 0.98 | locus YDL005C, strain med2, hits give low values 0.982 | locus YDL035C, strain GPR1, hits give low values 1.01 | locus YDL040C, strain nat1, hits give low values 0.995 | locus YDL074C, strain BRE1, hits give low values 1.01 | locus YDL101C, strain DUN1, hits give low values 1.02 | locus YDL134C, strain PPH21, hits give low values 1.01 | locus YDL185W, strain tfp1, hits give low values 1.01 | locus YDL192W, strain arf1, hits give low values 1.02 | locus YDR001C, strain nth1, hits give low values 0.977 | locus YDR069C, strain doa4, hits give low values 1 | locus YDR101C, strain arx1, hits give low values 1.02 | locus YDR137W, strain rgp1, hits give low values 0.938 | locus YDR150W, strain NUM1, hits give low values 1.01 | locus YDR159W, strain sac3, hits give low values 0.982 | locus YDR162C, strain NBP2, hits give low values 1.04 | locus YDR195W, strain ref2 0.978 | locus YDR297W, strain sur2, hits give low values 0.981 | locus YDR318W, strain mcm21, hits give low values 1.01 | locus YDR334W, strain swr1, hits give low values 0.958 | locus YDR335W, strain msn5, hits give low values 0.987 | locus YDR388W, hits give low values 1.01 | locus YDR392W, strain spt3, hits give low values 0.947 | locus YDR502C, strain sam2, hits give low values 1.01 | locus YEL003W, strain gim4, hits give low values 0.978 | locus YEL037C, strain rad23, hits give low values 0.982 | locus YEL061C, strain CIN8 (second series), hits give low values 0.981 | locus YEL061C, strain CIN8, hits give low values 1 | locus YER015W, strain faa2, hits give low values 0.989 | locus YER016W, strain bim1, hits give low values 1 | locus YER110C, hits give low values 1.02 | locus YER111C, strain swi4, hits give low values 0.997 | locus YER155C, strain BEM2 (second series), hits give low values 1.01 | locus YER155C, strain BEM2, hits give low values 0.992 | locus YER167W, strain BCK2, hits give low values 1.01 | locus YFR010W, strain ubp6, hits give low values 0.968 | locus YGL078C, strain dbp3, hits give low values 0.995 | locus YGL086W, strain mad1, hits give low values 1.02 | locus YGL167C, strain pmr1, hits give low values 0.993 | locus YGL173C, strain kem1, hits give low values 0.975 | locus YGL227W, strain vid30, hits give low values 0.982 | locus YGL240W, strain doc1, hits give low values 1 | locus YGL248W, strain PDE1, hits give low values 1 | locus YGL253W, strain hxk2, hits give low values 0.987 | locus YGR078C, strain PAC10, hits give low values 0.99 | locus YGR135W, strain pre9, hits give low values 1.01 | locus YGR229C, strain SMI1, hits give low values 0.999 | locus YGR252W, strain gcn5, hits give low values 0.984 | locus YHR013C, strain ard1, hits give low values 1 | locus YHR027C, strain rpn1, hits give low values 1.02 | locus YHR030C, strain SLT2, hits give low values 1.01 and 1.03 | locus YHR079C, strain IRE1 (second series), hits give low values 1.01 | locus YHR079C, strain IRE1, hits give low values 1 | locus YHR094C, strain hxt1, hits give low values 1.02 | locus YHR129C, strain ARP1, hits give low values 1.01 | locus YHR142W, strain chs7, hits give low values 0.928 | locus YHR200W, strain rpn10, hits give low values 1.02 | locus YIL066C, strain RNR3, hits give low values 1.02 | locus YIL073C, strain SPO22, hits give low values 1.07 | locus YIL125W, strain kgd1, hits give low values 0.995 | locus YIR030C, strain dcg1, hits give low values 1.01 | locus YJL092W, strain hpr5, hits give low values 0.97 | locus YJL095W, strain BCK1 (second series), hits give low values 1 | locus YJL095W, strain BCK1, hits give low values 1.01 | locus YJL115W, strain asf1, hits give low values 0.975 | locus YJL129C, strain trk1, hits give low values 0.971 | locus YJL134W, strain LCB3, hits give low values 1.01 | locus YJL154C, strain vps35, hits give low values 0.966 | locus YJL164C, strain tpk1, hits give low values 1 | locus YJL166W, strain qcr8, hits give low values 1 | locus YJL168C, strain set2, hits give low values 1.02 | locus YJL187C, strain SWE1 (second series), hits give low values 1.01 | locus YJL187C, strain SWE1, hits give low values 0.988 | locus YJR043C, strain POL32, hits give low values 0.99 | locus YJR066W, strain TOR1, hits give low values 0.935
